According to PubChem BioAssay (NCI):
About 83,000 compounds went through this panel and 20% of them were active in at least one assay; those are over-represented in the sample as a whole.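 Note: values are percent growth. 100 is the growth of untreated cells, values between 100 and 0 indicate rising inhibition; between -100 and 0 indicates cell death.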 Values without a mark were called inactive. Activity calls are given as the source filed them. The calls were made as follows: active = growth percent below 10; inactive = the rest.

Tests used:
Experiment in all cases: NCI-60 one-dose screen, 48 h (100 = growth as untreated, 0 = no growth, -100 = all killed)
Conditions in all cases: 10 µM unless noted
RPMI-8226 leukemia = tested on: RPMI-8226 leukemia
OVCAR-8 ovarian = tested on: OVCAR-8 ovarian
OVCAR-5 ovarian = tested on: OVCAR-5 ovarian
OVCAR-4 ovarian = tested on: OVCAR-4 ovarian
SK-OV-3 ovarian = tested on: SK-OV-3 ovarian
IGROV1 ovarian = tested on: IGROV1 ovarian
HS 578T breast = tested on: HS 578T breast
NCI/ADR-RES ovarian = tested on: NCI/ADR-RES ovarian
T-47D breast = tested on: T-47D breast
SW-620 colon = tested on: SW-620 colon
MCF7 breast = tested on: MCF7 breast
HCT-116 colon = tested on: HCT-116 colon
HCC-2998 colon = tested on: HCC-2998 colon
KM12 colon = tested on: KM12 colon
BT-549 breast = tested on: BT-549 breast
MDA-MB-435 melanoma = tested on: MDA-MB-435 melanoma
OVCAR-3 ovarian = tested on: OVCAR-3 ovarian

Row | Structure (SMILES) | growth (RPMI-8226 leukemia) | growth (OVCAR-8 ovarian) | growth (OVCAR-5 ovarian) | growth (OVCAR-4 ovarian) | growth (SK-OV-3 ovarian) | growth (IGROV1 ovarian) | growth (HS 578T breast) | growth (NCI/ADR-RES ovarian) | growth (T-47D breast) | growth (SW-620 colon) | growth (MCF7 breast) | growth (HCT-116 colon) | growth (HCC-2998 colon) | growth (KM12 colon) | growth (BT-549 breast) | growth (MDA-MB-435 melanoma) | growth (OVCAR-3 ovarian)
1 | O=C(CCCCCCSc1nc(-c2ccccc2)cc(-c2ccc(Cl)cc2)n1)NO | 15.7% | 8.67% (active) | 21.6% | 41.3% | 0.785% (active) | -19.6% (active) | 45.7% | -25.5% (active) | -13.7% (active) | 11.9% | 15.9% | 6.79% (active) | 51.8% | 31.4% | – | – | –
2 | NC[C@H](O)c1ccc(O)c(O)c1 | 104% | 96.3% | 84.4% | 123% | 102% | 118% | 113% | 92.1% | 110% | 105% | 110% | 95.6% | 102% | 103% | 88.7% | 109% | –
3 | NS(=O)(=O)c1ccc(-n2nc(C(=O)N/N=C\c3ccc(F)cc3)cc2-c2ccc(Cl)cc2)cc1 | 104% | 96.8% | 103% | 97.8% | 93.5% | 76.1% | 86% | 106% | 79.5% | 95.8% | 81.3% | – | 98% | 96.9% | – | 94.3% | –
4 | Cn1ccc2c(c1=O)C(=O)c1nccc3c1c-2nc1ccccc13 | -29% (active) | -58.5% (active) | 69% | -44.9% (active) | 92.3% | 44.6% | – | 41% | 84.9% | -76.3% (active) | -59.1% (active) | -94.3% (active) | -96.2% (active) | -88.1% (active) | 87.4% | 76.4% | –
5 | CC1O[C@@H](OC2[C@H](OC(=O)/C=C/c3ccc(O)c(O)c3)C(COC3O[C@H](C)C(O)C(O)[C@@H]3O)O[C@@H](OCCc3ccc(O)c(O)c3)[C@H]2O)[C@@H](O)C(O)[C@H]1O (stereo partly specified) | 104% | 106% | 105% | 104% | 90.3% | 102% | 108% | 116% | 83.1% | 108% | 98.2% | 103% | 99.4% | 99.3% | 98.8% | 103% | –
6 | COc1cc(/C=N/n2c(CN3CCOCC3)nc3ccccc3c2=O)cc(OC)c1OC | 107% | 96.1% | 97.4% | 104% | 103% | 98.3% | – | 101% | 94.4% | 106% | 99.4% | 94.5% | 104% | 101% | 103% | 102% | 106%
7 | COc1ccccc1NC(=O)N/C(N)=N/c1nc2ccccc2s1 | 9.34% (active) | 27.1% | 34.8% | 50.7% | 40.5% | 21.8% | – | 4.92% (active) | 52.2% | 25.6% | 20.3% | 13.4% | 28.6% | 10.4% | 50.8% | -18.6% (active) | -18.9% (active)
8 | O=S(=O)(O)c1ccc(N/N=C/c2ccccc2Cl)cc1 | 98.7% | 115% | 104% | 112% | 112% | 101% | 111% | 110% | 106% | 108% | 99.2% | 104% | – | 116% | – | 102% | –
9 | COc1cc(/C=C2\C(=O)ON=C2C)cc(OC)c1OC | 95.9% | 99.7% | 99.3% | 104% | 98.9% | 101% | – | 100% | 97.9% | 97.7% | 97% | 104% | 94.5% | 100% | 112% | 102% | 101%
10 | CCCCCc1nc2c(c3c1CCCC3)CCCC2 | 0.398% (active) | 59.8% | 67.2% | 70.7% | 80.7% | 61.7% | 65% | 48.3% | 71.9% | 89.9% | 66.9% | 48.8% | 87.8% | 88.3% | 115% | 99.7% | –
11 | COc1ccc(-c2c(N)n[nH]c2-c2ccc(Cl)cc2O)cc1OC | 74.5% | 87.1% | 72.6% | 94.1% | 102% | 92.3% | – | 90.4% | 91.2% | 102% | 86% | 90.1% | – | 83% | 105% | 69.7% | 95.6%
12 | O=C(N/N=C/C=C/c1ccc([N+](=O)[O-])o1)c1cc2ccccc2cc1O | -11.2% (active) | 0.564% (active) | -1.58% (active) | -100% (active) | -13.5% (active) | -62.6% (active) | -4.48% (active) | 0.815% (active) | -65.5% (active) | -75.6% (active) | -61.3% (active) | -92.8% (active) | -100% (active) | -67.3% (active) | -9.91% (active) | -24.2% (active) | –
13 | O=c1ccn2nc3ccccc3c2[nH]1 | 101% | 114% | 79.2% | 111% | 99.4% | 110% | 134% | 60.1% | 95% | 114% | 107% | 103% | – | 112% | 98.2% | 118% | –
14 | Cc1nc2ccccc2c(/C=C/c2ccc(Cl)cc2)c1C(=O)/C=C/c1ccc(F)cc1 | -25.1% (active) | 12.8% | -19.7% (active) | 25.8% | 61.9% | -5.53% (active) | 8.46% (active) | -0.868% (active) | 17.7% | -19.6% (active) | 17.6% | -70.5% (active) | -67.3% (active) | 21.2% | 13.9% | -21.3% (active) | –
15 | O=C1/C(=C/c2ccccc2)CCc2nc3ccccc3c(/C=C/c3ccc(Cl)cc3)c21 | 75.9% | 87.7% | 108% | 80.5% | 81.8% | 72.3% | – | 89.4% | 54% | 103% | 51.8% | 57.7% | 93.5% | 91.4% | 104% | 95.6% | 90.1%
16 | CC(C)C(=O)Nc1n[nH]c2cc(-c3cccc(NS(=O)(=O)C4CC4)c3)ccc12 | 66.1% | 82.2% | 87.4% | 52.8% | 62.3% | 64.6% | – | 98.1% | – | 74.5% | 33.2% | 52.5% | 83.4% | 61.3% | 42.3% | – | 57.8%
17 | CCCCCCCCCCCC(c1ccccc1)[N+](C)(C)C (stereo unspecified) | -16.1% (active) | 19.3% | 17.3% | 9.74% (active) | 10.3% | -60.8% (active) | – | 91.7% | 2.28% (active) | 41.9% | 16.1% | 9.83% (active) | – | -20.7% (active) | -36.3% (active) | – | 18.6%
18 | Cc1ccc2nc(NC(=O)CSc3nc(-c4ccccc4)c(C#N)c(=O)n3Cc3ccccc3)sc2c1 | 67.8% | 93% | 108% | 92.8% | 82.1% | 78% | – | 92.2% | -80.8% (active) | 87.4% | 86.2% | 95.9% | 118% | 90.6% | 89.3% | 45.7% | 58.5%
19 | O=S(=O)(Nc1cccc(Cl)c1)c1ccc(-c2cnc(C3CC3)o2)cc1 | 17.8% | 33.5% | 37.2% | 41.7% | 34.3% | 26.4% | 1.3% (active) | 18.9% | 25% | 11.3% | 14.2% | 15.3% | 46.3% | 20.8% | 26.6% | -21.5% (active) | –
